Assay outcomes (PubChem)
Shown are actives, neighbours in structure and some others; about 2.8% of the full set was active somewhere.
PvdQ acylase: P. aeruginosa PvdQ acylase inhibition. purified PvdQ acylase, fluorescence plate reader. inhibition, % at 10 µM. 0.063% of 340,000 active; in the data active means inhibition above about 30%, passing the limit was not always enough;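 further: 0% = vehicle neutral wells and 100% = reference inhibitor wells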
SIRT5 block: blocks human SIRT5 desuccinylation of peptide; Q9NXA8; Purified SirT5, succinyl-peptide AMC, trypsin-coupled fluorescence; inhibition, % at 15 µM; 1.1% of 330,000 active; in the data active means inhibition above about 15%
dFosB act: mouse delta FosB homodimer activation | P13346 | purified delta FosB, TAMRA-CDK5 oligo fluorescence polarization; percent of positive-control signal above neutral wells | activation, % at 25 µM | 0.99% of 340,000 active | AID 493131;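 active means mean activation above about 17%, with every replicate also reaching it, limit read from the data, passing the limit was not always enough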
CDK5 p35 inh: blocks human CDK5/p35 kinase activity. Q00535+Q15078. Recombinant CDK5/p35, ADP-Glo luminescence, 60 min. inhibition, % at 10 µM. 0.01% of 330,000 active;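 active means highest replicate inhibition of at least 50% and at least 75% of replicates reaching 50%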;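 further: plate controls were DMSO neutral control for no effect and GW8510 at 10 µM for full effect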
Target sequence (Q00535 whole entry, looked up): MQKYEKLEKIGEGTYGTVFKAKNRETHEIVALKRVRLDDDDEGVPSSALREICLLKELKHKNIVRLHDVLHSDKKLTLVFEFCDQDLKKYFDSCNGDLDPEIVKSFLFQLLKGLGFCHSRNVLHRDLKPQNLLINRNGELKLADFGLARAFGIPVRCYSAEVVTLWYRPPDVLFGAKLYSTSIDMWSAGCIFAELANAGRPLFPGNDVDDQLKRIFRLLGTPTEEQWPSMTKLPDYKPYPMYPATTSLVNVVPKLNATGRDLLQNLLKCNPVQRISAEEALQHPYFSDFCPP
Target sequence (Q15078 whole entry, looked up): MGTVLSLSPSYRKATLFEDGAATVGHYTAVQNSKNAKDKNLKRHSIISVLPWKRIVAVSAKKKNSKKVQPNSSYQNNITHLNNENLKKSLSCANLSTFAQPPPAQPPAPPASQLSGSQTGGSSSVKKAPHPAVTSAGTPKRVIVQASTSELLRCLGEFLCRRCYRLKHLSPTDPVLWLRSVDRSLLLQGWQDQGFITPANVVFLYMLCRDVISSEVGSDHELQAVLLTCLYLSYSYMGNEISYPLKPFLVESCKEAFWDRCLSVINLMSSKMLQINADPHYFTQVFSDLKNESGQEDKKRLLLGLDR
FGF22 binding: binders of recombinant human FGF22 by thermal shift; Q9HCT0; SYPRO orange fluorescence; percent of sucrose octasulfate shift, DMSO zero; activity (Tm shift, normalised), % at 9.99 µM; 1.5% of 340,000 active; AID 651658;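 active means mean Tm shift, scaled 0 neutral to 100 positive control, at about 1.3% or above, every replicate too, limit read from the data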
PglD DTNB: inhibitors of Campylobacter jejuni PglD acetyltransferase. AID 602405. purified PglD enzyme, DTNB colorimetric CoA detection. inhibition, % at 12.5 µM. 0.098% of 360,000 active; in the data active means inhibition above about 16%, passing the limit was not always enough
Starred values were filed as active, the others as inactive; x = no result shown.

SMILES	PvdQ acylase	SIRT5 block	dFosB act	CDK5 p35 inh	FGF22 binding	PglD DTNB
C[C@@H]1CN([C@@H](C)CO)C(=O)c2cc(NC(=O)Cc3ccccc3)ccc2O[C@@H](C)CCCCO[C@@H]1CN(C)Cc1ccccc1	x	3	x	x	0	0
Cc1ccc(S(=O)(=O)N(C)C[C@@H]2Oc3ncc(Br)cc3C(=O)N([C@@H](C)CO)C[C@H]2C)cc1	x	2	x	x	0	-4
O=C(CSc1nc(-c2ccccc2)nc2ccc(F)cc12)Nc1ccc(C(=O)O)cc1	-10	1	-16	1	6.0*	x
CCS(=O)(=O)c1nc(S(=O)(=O)c2ccc(Cl)cc2)c(NCCCN2CCOCC2)s1	1	2	-12	0	-1	3
O=C(NC1CC1)c1cccc(NC(=O)C2CCCCC2)c1	-6	-3	1	-1	0	-1
Cc1noc(C)c1NC(=O)N(C)C[C@@H]1Oc2c(NC(=O)C3CC3)cccc2C(=O)N([C@@H](C)CO)C[C@@H]1C	x	-2	x	x	0	-10
CC(=O)c1ccc(N2CCN(C(=S)Nc3ccc(Oc4ccccc4)cc3)CC2)cc1	-1	-3	-3	0	16*	x
N#Cc1ccc(C(=O)N2CCN(S(=O)(=O)c3ccc(Br)s3)CC2)cc1	-19	-1	1	-1	44*	x
CSc1ncccc1C(=O)OCC(=O)NCc1ccc2c(c1)OCO2	-3	-1	9	0	43*	x
Cc1cc(NS(=O)(=O)c2ccc(NC(=O)COc3ccc(Br)cc3)cc2)nc(C)n1	3	33*	-7	-1	0	-1
CNC(=S)NNC(=O)c1noc(C)c1C(=O)N1CCN(C(c2ccccc2)c2ccccc2)CC1	19	2	5	2	44*	x
CCCNC(=O)C[C@@H]1C[C@H]2c3cc(NC(=O)Nc4ccccc4F)ccc3O[C@H]2[C@@H](CO)O1	x	0	x	x	0	2
C[C@@H](NC(=O)C[C@H]1C[C@@H]2c3cc(NC(=O)CC4CC4)ccc3O[C@@H]2[C@H](CO)O1)c1ccccc1	x	-3	x	x	0	0
COc1ccc(CCn2c(C)cc3c(c2=O)C(c2ccc4c(c2)OCO4)C(C#N)=C(N)O3)cc1OC (configuration not stated)	-5	x	51*	0	x	-4
O=C(COC(=O)c1ccc(O)cc1)Nc1ncc(Cl)cc1Cl	-7	2	-7	-1	44*	8
Cc1ccc(-c2nc3ccsc3c(=O)o2)cc1	66*	x	0	-1	x	-8
Cc1ccc(-c2cc(C(=O)N/N=C/c3ccccc3)n[nH]2)o1	-11	-1	10	2	1	3
COCC(=O)N1CC2(C1)CN(S(C)(=O)=O)[C@@H](CO)c1[nH]c3cc(OC)ccc3c12	x	1	x	x	0	x
CC(C)N1CCN(Cc2cc(F)ccc2-n2cccn2)CC1CCO (configuration not stated)	-4	20*	3	-1	0	x
N#CC(c1cccc(Cl)c1)c1ncc(C(F)(F)F)cc1Cl (configuration not stated)	52*	x	2	-1	x	6
COc1cc(/C=C2\SC(=S)N(NC(=O)c3ccncc3)C2=O)ccc1O	-2	0	33*	2	0	x
CCOC(=O)C1=C(C)N(C)C(=O)NC1c1cc2c(cc1[N+](=O)[O-])OCO2 (configuration not stated)	-10	5	-3	1	44*	2
COc1cc2oc(-c3ccc(O)cc3)cc(=O)c2c(OC)c1O	-11	7	8	5	-1	-1
CN(CC(=O)NC(=O)Nc1ccccc1F)Cc1ccccc1F	-22	x	-10	-3	0	9
O=C(CN1C(=O)/C(=C/c2ccccc2)SC1=S)NC1C=CS(=O)(=O)C1 (configuration not stated)	-3	-3	0	x	0	-1
SMILES	PvdQ acylase	SIRT5 block	dFosB act	CDK5 p35 inh	FGF22 binding	PglD DTNB
Cc1noc(C)c1NC(=O)N(C)C[C@@H]1Oc2ccc(NC(=O)C3CC3)cc2C(=O)N([C@@H](C)CO)C[C@@H]1C	x	2	x	x	x	0
COc1ccccc1N1CCN(C(=O)CCC(=O)O)CC1	-4	1	-7	-5	43*	11
COc1cc(/C=C2\SC(=S)N(C(C(=O)O)c3ccccc3)C2=O)ccc1O (configuration not stated)	1	4	23*	3	x	-10
N/C(=N\OC(=O)c1cccs1)c1cccc([N+](=O)[O-])c1	13	35*	2	2	0	-3
CSc1ccccc1C(=O)N1CCN(c2ccc(F)cc2)CC1	7	x	-5	0	x	-6
C[C@@H]1CN([C@H](C)CO)C(=O)c2cc(NS(=O)(=O)c3cn(C)cn3)ccc2O[C@H]1CN(C)Cc1ccc(C(=O)Nc2ccccc2N)cc1	x	x	x	x	0	3
O=[N+]([O-])c1cccc(COc2cccc(CN3CCCCC3)c2)c1	-10	x	-7	2	43*	-4
